Where a name gives a salt, the structure may show the parent alone. ± gives the uncertainty stated by the source.
test system: NCC-MFS5-C1; assay: cell viability relative to DMSO control; higher = less growth inhibition; conditions: 10 µM; treatment time: 3 days
Experimental: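 NCC-MFS5-C1 myxofibrosarcoma cells (1x10^4 per well, 384-well) were treated on day 2 with 10 µM of each drug. On day 5, viability was read by CCK-8 absorbance at 450 nm and normalised to the DMSO control (%), n = 2.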

SMILES	cell viability [%]
CCN(CC)CCNC(=O)c1c(C)[nH]c(/C=C2\C(=O)Nc3ccc(F)cc32)c1C [Sunitinib]	67.9 ± 9.6
CN(C)C/C=C/C(=O)Nc1cc2c(Nc3ccc(F)c(Cl)c3)ncnc2cc1O[C@H]1CCOC1 [Afatinib (BIBW2992) Dimaleate]	15 ± 7
COc1cc(Nc2ncc(F)c(Nc3ccc4c(n3)N(COP(=O)(O)O)C(=O)C(C)(C)O4)n2)cc(OC)c1OC [Fostamatinib (R788)]	29.5 ± 0.8
COC(=O)C1=C(C#N)NC(C)=C(C(=O)OC(C)C)C1c1cccc([N+](=O)[O-])c1 (stereo not given) [Nilvadipine]	86 ± 4.2
Cc1ccc(NC(=O)c2ccc(CN3CC[C@H](N(C)C)C3)c(C(F)(F)F)c2)cc1Nc1nccc(-c2cncnc2)n1 [Bafetinib (INNO-406)]	2.79 ± 1.9
C[C@@H](CN1CC(=O)NC(=O)C1)N1CC(=O)NC(=O)C1 [Dexrazoxane]	122.6 ± 1.1
CNC(=O)c1ccccc1Sc1ccc2c(/C=C/c3ccccn3)n[nH]c2c1 [Axitinib]	79.1 ± 4.4
COc1cc([C@@H]2c3cc4c(cc3[C@@H](O[C@@H]3O[C@@H]5CO[C@@H](c6cccs6)O[C@H]5[C@H](O)[C@H]3O)[C@H]3COC(=O)[C@H]23)OCO4)cc(OC)c1O [Teniposide]	76.7 ± 4.4
C#Cc1cccc(Nc2ncnc3cc(OCCOC)c(OCCOC)cc23)c1 [Erlotinib]	81.7 ± 5.8
CC(C)(C#N)c1cc(Cn2cncn2)cc(C(C)(C)C#N)c1 [Anastrozole]	83.5 ± 5.1
O=C1NC(=O)[C@@H](c2cn3c4c(cccc24)CCC3)[C@@H]1c1c[nH]c2ccccc12 [Tivantinib (ARQ 197)]	48.3 ± 1.5
Nc1ncn([C@@H]2O[C@H](CO)[C@@H](O)[C@H]2O)c(=O)n1 [Azacitidine]	104 ± 13
CC[C@]1(O)C[C@@H]2CN(CCc3c([nH]c4ccccc34)[C@@](C(=O)OC)(c3cc4c(cc3OC)N(C)[C@H]3[C@@](O)(C(=O)OC)[C@H](OC(C)=O)[C@]5(CC)C=CCN6CC[C@]43[C@@H]65)C2)C1 [Vinblastine sulfate]	35.1 ± 2.5
O=C1CCC(N2C(=O)c3ccccc3C2=O)C(=O)N1 (stereo not given) [Thalidomide]	84.4 ± 8.3
CCc1ccc(CCOc2ccc(CC3SC(=O)NC3=O)cc2)nc1 (stereo not given) [Pioglitazone]	95.3 ± 2.9
CN1c2cc(O)c(N=NC(N)=O)cc2CC1S(=O)(=O)O (stereo not given) [Carbazochrome sodium sulfonate (AC-17)]	78.6 ± 7.6
CC(=O)O[C@]1(C(C)=O)CC[C@H]2[C@@H]3C=C(C)C4=CC(=O)CC[C@]4(C)[C@H]3CC[C@@]21C [Megestrol Acetate]	93.9 ± 4
COc1cccc2c1C(=O)c1c(O)c3c(c(O)c1C2=O)C[C@@](O)(C(=O)CO)C[C@@H]3O[C@H]1C[C@H](N)[C@H](O)[C@H](C)O1 [Doxorubicin (Adriamycin)]	37.47 ± 0.32
CC1=C(/C=C/C(C)=C/C=C/C(C)=C/C(=O)O)C(C)(C)CCC1 [Tretinoin]	78.5 ± 4.5
CCCCNc1ncc(-c2ccc(CN3CCOCC3)cn2)c(NC2CCC(O)CC2)n1 (stereo not given)	36.41 ± 0.22

SMILES	cell viability [%]
C[C@]1(O)C[C@@H](c2nc(-c3ccc4ccc(-c5ccccc5)nc4c3)c3c(N)nccn32)C1 [Linsitinib (OSI-906)]	57 ± 0.57
C=C1c2cccc(O)c2C(O)=C2C(=O)[C@]3(O)C(O)=C(C(N)=O)C(=O)[C@@H](N(C)C)[C@@H]3[C@@H](O)[C@H]12 [Methacycline HCl]	92.3 ± 5.3
CC(=O)OCC(CCn1cnc2cnc(N)nc21)COC(C)=O [Famciclovir]	80.4 ± 5.5
CC(=O)Oc1ccccc1C(=O)O [Aspirin]	81.4 ± 1.1
CN1CCN(c2ccc(C(=O)Nc3n[nH]c4ccc(Cc5cc(F)cc(F)c5)cc34)c(NC3CCOCC3)c2)CC1 [Entrectinib (RXDX-101)]	14.7 ± 15
COc1nc(N)nc2c1ncn2[C@@H]1O[C@H](CO)[C@@H](O)[C@@H]1O [Nelarabine]	102 ± 3.3
Cc1cc(Nc2ncc(Cl)c(Nc3ccccc3S(=O)(=O)C(C)C)n2)c(OC(C)C)cc1C1CCNCC1 [Ceritinib (LDK378)]	7.58 ± 6.4
CCN1CCN(Cc2ccc(Nc3ncc(F)c(-c4cc(F)c5nc(C)n(C(C)C)c5c4)n3)nc2)CC1 [Abemaciclib mesylate]	84.2 ± 9
NCC(=O)CCC(=O)O [5-Aminolevulinic acid HCl]	85.7 ± 2.2
CCS(=O)(=O)N1CCN(c2ccc(Nc3ncc(C(N)=O)c(NC4CC4)n3)cc2)CC1	61.5 ± 1.8
CNC[C@H](O)c1ccc(O)c(O)c1 [Epinephrine Bitartrate]	106 ± 5.9
Cc1c2oc3c(C)ccc(C(=O)N[C@@H]4C(=O)N[C@H](C(C)C)C(=O)N5CCC[C@H]5C(=O)N(C)CC(=O)N(C)[C@@H](C(C)C)C(=O)O[C@@H]4C)c3nc-2c(C(=O)N[C@@H]2C(=O)N[C@H](C(C)C)C(=O)N3CCC[C@H]3C(=O)N(C)CC(=O)N(C)[C@@H](C(C)C)C(=O)O[C@@H]2C)c(N)c1=O [Actinomycin D]	40.2 ± 2.1
CN(C)C/C=C/C(=O)Nc1cc2c(Nc3ccc(F)c(Cl)c3)ncnc2cc1O[C@H]1CCOC1 [Afatinib (BIBW2992)]	9.65 ± 4.3
Cc1cccc(N(C)C(=S)Oc2ccc3ccccc3c2)c1 [Tolnaftate]	103 ± 6.7
Cc1cn(-c2cc(NC(=O)c3ccc(C)c(Nc4nccc(-c5cccnc5)n4)c3)cc(C(F)(F)F)c2)cn1 [Nilotinib (AMN-107)]	57.2 ± 3.6
CC(=O)O[C@@]12CO[C@@H]1C[C@H](O)[C@@]1(C)C(=O)[C@H](O)C3=C(C)[C@@H](OC(=O)[C@H](O)[C@@H](NC(=O)OC(C)(C)C)c4ccccc4)C[C@@](O)([C@@H](OC(=O)c4ccccc4)[C@H]21)C3(C)C [Docetaxel]	67 ± 2.2
COc1ccc(/C=C/C(=O)Nc2ccccc2C(=O)O)cc1OC [Tranilast]	80.2 ± 2.5
CC#CCn1c(N2CCC[C@@H](N)C2)nc2c1c(=O)n(Cc1nc(C)c3ccccc3n1)c(=O)n2C [Linagliptin]	92.8 ± 5.3
Cc1nc(Nc2ncc(C(=O)Nc3c(C)cccc3Cl)s2)cc(N2CCN(CCO)CC2)n1 [Dasatinib]	55.3 ± 5.5
Cc1ccc(-n2[nH]c(C)c(N=Nc3cccc(-c4cccc(C(=O)O)c4)c3O)c2=O)cc1C [Eltrombopag Olamine]	111 ± 5.6

— the supplement of paper PMC8773631
